Here are results for five molecules from PubChem BioAssay.

The nature of test [1]: reducers of endogenous Her2 protein level, primary screen, SKBR3 breast tumor cells, AlphaScreen, ATP viability (AID 461;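 active = Her2 level under about 52% in both replicate screens, with viability over 70% of control, limit read from the data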;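 as to Her2 level: lower value means less Her2 protein in the cells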;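 as to viability: percent of carrier control wells set as 100% viability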). The settings on record: 18-24 h, measured here: SKBR3 viability, ATP luminescence, at 10 µM. (In general: In Alpha technology, singlet oxygen from a donor bead excites a nearby acceptor bead.)
Test [2] deals with Receptor tyrosine-protein kinase erbB-2 (Homo sapiens) (UniProt P04626). The test is described as above. The settings on record: 18-24 h, at 10 µM, stronger effect = lower value.
Chain of Receptor tyrosine-protein kinase erbB-2 (Homo sapiens) (P04626 whole entry, looked up): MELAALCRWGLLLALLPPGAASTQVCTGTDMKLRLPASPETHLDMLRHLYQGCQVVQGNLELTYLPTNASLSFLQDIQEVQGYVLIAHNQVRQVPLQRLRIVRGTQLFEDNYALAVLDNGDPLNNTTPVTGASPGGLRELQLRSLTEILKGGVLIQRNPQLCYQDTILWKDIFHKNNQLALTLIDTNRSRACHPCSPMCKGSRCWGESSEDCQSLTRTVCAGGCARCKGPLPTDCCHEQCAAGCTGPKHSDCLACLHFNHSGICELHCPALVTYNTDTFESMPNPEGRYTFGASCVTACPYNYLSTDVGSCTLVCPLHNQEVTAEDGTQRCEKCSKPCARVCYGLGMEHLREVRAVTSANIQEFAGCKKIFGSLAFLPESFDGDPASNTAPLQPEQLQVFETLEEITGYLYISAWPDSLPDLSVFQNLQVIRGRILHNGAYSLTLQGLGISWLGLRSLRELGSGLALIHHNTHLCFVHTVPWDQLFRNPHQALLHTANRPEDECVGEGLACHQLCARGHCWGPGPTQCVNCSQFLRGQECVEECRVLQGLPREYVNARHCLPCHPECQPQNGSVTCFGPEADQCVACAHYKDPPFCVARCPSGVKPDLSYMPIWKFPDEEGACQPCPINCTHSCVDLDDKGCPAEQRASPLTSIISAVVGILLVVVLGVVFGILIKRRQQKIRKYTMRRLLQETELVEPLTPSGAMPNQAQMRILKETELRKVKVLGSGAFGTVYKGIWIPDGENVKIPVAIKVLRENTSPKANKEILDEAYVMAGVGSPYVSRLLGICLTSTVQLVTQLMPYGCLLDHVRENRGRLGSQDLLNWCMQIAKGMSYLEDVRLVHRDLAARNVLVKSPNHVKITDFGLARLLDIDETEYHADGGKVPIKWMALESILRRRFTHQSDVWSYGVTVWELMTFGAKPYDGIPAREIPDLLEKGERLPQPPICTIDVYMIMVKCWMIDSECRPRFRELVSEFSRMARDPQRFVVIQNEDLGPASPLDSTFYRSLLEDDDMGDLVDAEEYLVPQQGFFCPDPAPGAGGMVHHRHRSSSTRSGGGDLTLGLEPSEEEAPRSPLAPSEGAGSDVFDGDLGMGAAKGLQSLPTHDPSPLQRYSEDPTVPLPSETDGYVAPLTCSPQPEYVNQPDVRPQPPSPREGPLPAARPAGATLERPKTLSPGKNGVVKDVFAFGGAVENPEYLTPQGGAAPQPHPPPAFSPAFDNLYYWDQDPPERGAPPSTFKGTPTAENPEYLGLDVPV
Test [3] can be described thus: SK-BR-3 cell growth inhibitors, pilot screen, 24 h, human (AID 572;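 active = viability at or below 10% of carrier control in both of two separate runs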;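 also: compound exposure lasted between 18 and 24 h rather than exactly 24 h; 100% = carrier-treated control wells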). The settings on record: SK-BR-3 viability, CellTiter-Glo luminescence, at 10 µM, stronger effect = lower value. On the technique in general: ATP-based viability assays read luminescence as a measure of living cells.
A short description of test [4]: HUVEC growth inhibition – cell-based, human, primary screen (AID 575;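 active = viability at or below 30% in both replicate assays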;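 also: 100% = median of untreated cell wells with 0.1% DMSO on each plate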). The conditions noted are these: HUVEC proliferation, CellTiter-Glo luminescence, 72 h; at 10 µM; stronger effect = lower value.
The nature of test [5]: growth inhibitors of H69AR lung tumor, primary screen, human, duplicate replicates (AID 580;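 active = viability at or under a set limit in both replicates, limit being median viability minus 3 SD, cut at about 48% in these data, passing the limit was not always enough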;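 also: 100% = mean luminescence of untreated wells and 0% = no signal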). The settings on record: H69AR lung tumor cells viability, ATP luminescence, 72 h; at 10 µM; stronger effect = lower value.
Test [6] in a line: reversal of MRP1-mediated doxorubicin resistance, pilot screen, H69AR cells, doxorubicin co-treatment (AID 601;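 active = viability loss from added drug above about 55%, and viability with drug at most 40%, in both replicates, limit read from the data, passing the limit was not always enough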). The conditions noted are these: CellTiter-Glo, 72 h, at 10 µM; for differential viability (reversal): stronger effect = higher value.
A short description of test [7]: 384-well plate pilot, post-Golgi transport modulator project, inhibition of yeast transport mutant growth (AID 636; in the data active = inhibition above about 31%). The settings on record: absorbance 615 nm, about 18 h, stronger effect = higher value.
Test [8] in a line: growth suppression of yeast trafficking mutant, preliminary HTS, modulators of trafficking downstream of Golgi apparatus project, 1536-format plate, OD 615 nm (AID 637; in the data active = inhibition above about 30%). The settings on record: yeast transport mutant growth, absorbance 615 nm, 18 h; stronger effect = higher value.
A short description of test [9]: OD615 S. cerevisiae growth inhibition, permissive medium, pilot counter-assay, permissive growth control for S. cerevisiae lifespan shortening project (AID 705;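 active = growth inhibition above 25% in both replicates, a cutoff set 3 SD above the mean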). The settings on record: OD615, 24 h, at 10 µM, stronger effect = higher value.
Test [10] can be described thus: Restrictive medium S. cerevisiae growth inhibition, OD615, pilot screen of yeast lifespan reduction project, restrictive growth control (AID 706;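 active = growth inhibition above a set limit, 3 SD over mean compound inhibition, in both replicates, cut at about 43% in these data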;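 also: modified DeaD lifespan yeast strain shifted to restrictive glucose medium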). The conditions noted are these: OD615, 48 h, at 10 µM, stronger effect = higher value.
The nature of test [11]: viability gain of MRP-1-high H69AR cells under doxorubicin, pilot screen, MRP-1 activator project, CellTiter-Glo, duplicate (AID 807;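 active = viability increase at or above a cutoff of the median across tested compounds plus 3 SD, cut at about 8.5% in these data, passing the limit was not always enough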;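 also: compound pretreatment 18-22 h then 72 h combined with doxorubicin; 0% = doxorubicin alone and 100% = vehicle without doxorubicin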). The conditions noted are these: H69AR viability with doxorubicin, CellTiter-Glo luminescence; at 10 µM; stronger effect = higher value.
Test [12] can be described thus: growth suppression of beta-catenin knockout HCT116, pilot screen, human colon tumor cells (AID 823;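 active = cell viability at or below a set limit in both duplicate runs, the limit being the all-compound median minus 4 SD, cut at about 23% in these data, passing the limit was not always enough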;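 also: 0% = wells killed by 20 µM Hyamine and 100% = untreated DMSO cell wells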). The settings on record: CellTiter-Glo, 60 h, at 10 µM, stronger effect = lower value.
Test [13] is described as follows: growth suppression of PTEN-deleted HCT116, pilot screen, cell-based, HCT116 clonal line, CellTiter-Glo (AID 824;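 active = viability at or below 27.92% in each of two runs, the all-compound median minus 4 SD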;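 also: 0% = 20 µM Hyamine control and 100% = vehicle cell control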). The conditions noted are these: 60 h, at 10 µM, stronger effect = lower value.
Test [14] can be described thus: inhibitors of the yeast RAM network, pilot screen, dse1pr::URA3 reporter, 5-FOA selection (AID 869;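 active = inhibition over a set limit, the all-compound mean plus 3 SD, in both replicate runs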;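 also: 0% = DMSO wells with no growth and 100% = 10 µM 1-NA-PP1 with full growth; RAM network block rescues cells from 5-FOA so hits raise OD615 growth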). The settings on record: S. cerevisiae dse1pr::URA3 5-FOA growth, OD615, 2 d; at 10 µM; stronger effect = higher value; strain carries analog-sensitive mutant Cbk1 kinase.
Test [15] in a line: RAM signaling pathway blockade in yeast – S. cerevisiae, Pdr1DBD-CYC8 efflux-inhibited sensitized strain, primary screen (AID 1298).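 Also: 0% = DMSO untreated cells without growth and 100% = 10 µM 1-NA-PP1 full growth; higher means more yeast growth rescued from 5-FOA killing.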 The settings on record: S. cerevisiae cbk1-as DSE1-URA3 strain, 5-FOA growth OD615, 2 d; at 50 µM; stronger effect = higher value.
Where [16] appears, read: H69AR cells + 2 uM doxorubicin, measured here: viability with 2 uM doxorubicin, stronger effect = lower value.
The mark [17] stands for this setting: H69AR cells, compound alone cytotoxicity.

Records with an inconclusive call do not appear. Calls of active or inactive are those of the source.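 The calls were made as follows, unless noted: active = RAM network inhibition above 8.4% in each of two replicates, 3 SD over the compound average; inconclusive = above 8.4% inhibition in only one replicate; inactive = 8.4% inhibition or less in each replicate.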

One may read the viability as a read-out of living cells in per cent, often relative to untreated cells. Broadly, the inhibition is the drop in the measured response relative to a control, in per cent. As for `CCOC(=O)N1CCN(C(=O)c2ccc3nc4ccsc4c(=O)n3c2)CC1`, the viability in [1] was 97.5%; in test [3] it was 97.5% (inactive); in [4], 87.2% (inactive); in test [5] it was 89.4% (inactive); in test [6] (setting [16]), 90.8%; in test [6] (setting [17]), 89.4%. Further, the viability in test [12] and in test [13] was 101% (inactive) throughout. In test [2], the Her2 level was 102% (inactive). For the same molecule, the differential viability (reversal) in test [6] (H69AR cells + 2 uM doxorubicin) is -1.36% (inactive). Also, the inhibition in [7] is -7.87% (inactive); in [8], -6.39% (inactive); in test [14], 0.335% (inactive). In addition, the growth inhibition in [9] was 5.57% (inactive); in test [10], 7.09% (inactive). The viability increase in [11] was -4.18% (inactive). In addition, the RAM network inhibition in test [15] was -0.16% (inactive).
As for `C/C=C/Cn1c(SCCCc2ccccc2)nc2c1c(=O)[nH]c(=O)n2C`, the viability is 89.5% in test [1]; 89.5% (inactive) in test [3]; 61.2% (inactive) in test [4]; 69.6% (inactive) in test [5]; 68.8% in test [6] (setting [16]); 69.6% in [6] (setting [17]). The values for the viability in [12] and in test [13] were 66.8% (inactive) and 52.6% (inactive), respectively. The Her2 level in test [2] is 72% (inactive). Besides, in test [6] (H69AR cells + 2 uM doxorubicin), the differential viability (reversal) is 0.835% (inactive). In addition, the inhibition was 1.07% (inactive) in test [7], 3.61% (inactive) in test [8] and 1.32% (inactive) in test [14]. For the same molecule, the growth inhibition in test [9] was -15.3% (inactive); in test [10], 1.29% (inactive). Besides, the viability increase in test [11] was -3.52% (inactive). In addition, the RAM network inhibition in [15] is 9.17% (inactive).
Take `O=C(CC1Oc2ccccc2NC1=O)NCCCN1CCOCC1` (stereo not given): the viability is 106% in test [1]; 106% (inactive) in [3]; 85.5% (inactive) in test [4]; 93.5% (inactive) in test [5]; 96.9% in test [6] (setting [16]); 93.5% in [6] (setting [17]). Also, the viability in test [12] is 108% (inactive); in [13], 96.8% (inactive). Also, the Her2 level in test [2] is 100% (inactive). The differential viability (reversal) in test [6] (H69AR cells + 2 uM doxorubicin) was -3.48% (inactive). Further, the inhibition in test [7] is -5.07% (inactive); in test [8], 2.67% (inactive); in [14] it was 1.94% (inactive). The growth inhibition is 2.08% (inactive) in test [9] and -1.36% (inactive) in [10]. In addition, the viability increase in [11] is -2.31% (inactive). Also, the RAM network inhibition in test [15] was 0.57% (inactive).
As for `Cc1nn(-c2ccc(F)cc2)c2c1cc(C#N)c1nc3ccccc3n12`, the viability in [1] was 102%; in test [3], 102% (inactive); in test [4] it was 56.2% (inactive); in test [5], 86.3% (inactive); in test [6] (setting [16]), 80.9%; in test [6] (setting [17]), 86.3%. For the same molecule, the viability in [12] is 95.9% (inactive); in test [13], 93.5% (inactive). Further, in test [2], the Her2 level was 81% (inactive). The differential viability (reversal) in [6] (H69AR cells + 2 uM doxorubicin) was 5.42% (inactive). The inhibition in test [7] was -2.89% (inactive); in test [8], -2.67% (inactive); in test [14], 0.36% (inactive). The growth inhibition in test [9] was 1.38% (inactive); in [10], 8.66% (inactive). Moreover, in [11], the viability increase is -1.92% (inactive). In test [15], the RAM network inhibition was 6.61% (inactive).
As to `Cc1sc2nc(SCC(=O)NCCO)n(C)c(=O)c2c1C`, the viability was 91% in test [1]; 91% (inactive) in test [3]; 104% (inactive) in test [4]; 88% (inactive) in test [5]; 94.7% in test [6] (setting [16]); 88% in test [6] (setting [17]). Further, the viability in [12] is 105% (inactive); in test [13], 94.6% (inactive). Further, the Her2 level in test [2] is 108% (inactive). Also, the differential viability (reversal) in [6] (H69AR cells + 2 uM doxorubicin) is -6.7% (inactive). Further, the inhibition in [7] is 0.77% (inactive); in test [8] it was -8.33% (inactive); in [14], 3.88% (inactive). For the same molecule, the growth inhibition is -9.24% (inactive) in test [9] and -20.8% (inactive) in test [10]. In addition, the viability increase in test [11] was -1.81% (inactive). Moreover, the RAM network inhibition in test [15] is 2.59% (inactive).
